# Screening data (PubChem BioAssay)
# SW480 rereplic – inducers of DNA re-replication in SW480 colon cancer cells; Potency, µM (series often up to 46.1 µM), hits mostly activators; 340,000 compounds, 1.8% hits; SW480 DNA re-replication, Hoechst DNA content imaging, 48 h; note: nearly all actives have a fitted effect of over 55% in size
#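 SW480 cells exposed to compounds for 48 hr at 37 C, 5% CO2, then Hoechst-stained 40 min. Nuclear DNA content imaged by fluorescence scanning (405 nm excitation, 500-530 nm emission); re-replication scored as increased high-intensity nuclei.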
# MCF10A rerep – induces DNA re-replication in MCF 10a normal breast cells. MCF 10A DNA re-replication, Hoechst nuclear intensity, 48 h. Potency, µM (titrated, usually from 46.1 µM), usual class: activators. 350,000 compounds, 2.9% hits; note: nearly all actives have a fitted effect of over 50% in size
# KB-3-1 cytotox – kills parental KB-3-1 adenocarcinoma cells; KB-3-1 viability, CellTiter-Glo ATP luminescence, 72 h; Potency, µM (titrated, usually from 46.1 µM), usual class: cytotoxic; 400,000 compounds, 1.4% hits; note: nearly all actives have a fitted effect of over 60% in size
#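 Cytotoxicity in the drug-sensitive parental line KB-3-1 was scored as loss of CellTiter-Glo luminescence following 72 h incubation with compound. Values come from curve fitting of normalized concentration-response data.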
# ELG1 repair inh – inhibitors of ELG1-dependent DNA repair in HEK293T cells. HEK293T ELG1-luciferase reporter, luminescence, 16 h; DNA damage induced by 5-fluorouridine. Potency, µM (top dose mostly 46.1 µM), hits mostly inhibitors. 330,000 compounds, 2.3% hits. AID 504467; note: nearly all actives have a fitted effect of over 55% in size
#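 Reporter activity after DNA damage by 5-fluorouridine is monitored. Compound-treated cells incubate 16 hr at 37 °C, then ONE-Glo is added for 30 min before luminescence reading.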
# KB-V1 MDR tox – KB-V1 MDR subline cytotoxicity. KB-V1 MDR cells viability, CellTiter-Glo, 72 h. Potency, µM (highest dose often 46.1 µM), usual class: cytotoxic. 400,000 compounds, 3.4% hits. AID 1347076; note: nearly all actives have a fitted effect of over 60% in size
#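 Drug-selected KB-V1 cells, grown in DMEM lacking phenol red with 10% FBS, receive compound titrations; after three days at 37 degrees C, surviving cell ATP is quantified by CellTiter-Glo luminescence and responses normalized and curve-fitted.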
# Numbers stand for hits; - = inactive; ? = inconclusive; . = no result given; ! = not active in a repeat. An excerpt weighted towards active compounds, which were near 8.2% of everything screened. Calls come from the whole dose curve; as a rule, active = well fitted curve in the direction sought with a large enough effect; inconclusive = small, poorly fitted or top-dose-only effect, or another doubt; inactive = no such curve, though single readings can be large; an effect the other way counts as inactive or inconclusive.
SMILES,SW480 rereplic,MCF10A rerep,KB-3-1 cytotox,ELG1 repair inh,KB-V1 MDR tox
CC(=O)N1CCc2cc(S(=O)(=O)CCC(=O)N3CCc4ccccc4C3)ccc21,-,-,-,-,-
COc1cc(C(=O)c2ccccc2C(=O)O)c(OC)c2c1CCCC2,-,-,-,.,-
C[C@H](CO)N1C[C@H](C)[C@@H](CN(C)C(=O)Nc2ccccc2)Oc2c(NC(=O)Cc3ccccc3)cccc2C1=O,-,-,-,-,-
O=C1CCC(C2CCc3cc(O)ccc3C2)C1 (centres undefined),-,-,-,.,-
O=C(NC1CC1)C1CCCN1S(=O)(=O)c1ccc2ccccc2c1 (centres undefined),?,-,16µM,-,?
O=C(CCl)NNC(=O)c1c(O)c2ccccc2[nH]c1=O,?,-,15µM,-,?
CCc1ccccc1N1C(=O)C2CC=CCC2C1=O (centres undefined),-,-,-,-,-
CN1CCN(CCCN2c3ccccc3Sc3ccc(Cl)cc32)CC1,-,12µM,?,-,16µM!
COc1ccc(C(=O)CC(=O)c2ccccc2O)cc1,-,-,-,?,-
COc1ccc2c(c1)-c1nc(NC(=O)c3ccco3)sc1CC2,-,?,-,?,13µM
Cc1ccccc1C(=O)NC1CCN(Cc2nnnn2Cc2ccc(F)cc2)CC1,-,-,-,-,20.6µM
Cc1ccc(-c2csc(NC(=O)CN3CC(C)OC(C)C3)n2)cc1 (centres undefined),?,18µM,23µM,?,?
CCNC(=O)C1(C)CCN(C(=O)c2c(F)ccc(C)c2F)C1 (centres undefined),.,.,-,.,-
CC(OC(=O)CNS(=O)(=O)c1ccc(C#N)cc1)C(=O)Nc1cccc(C#N)c1 (centres undefined),-,-,-,-,-
COc1ccc(NC(=O)CNC(=O)Cn2c(C)cc3ccccc3c2=O)cc1OC,?,?,?,8.2µM,-
O=c1ccsn1Cc1ccccc1,18.4µM,?,-,-,-
NC1=NC(=O)C(Cc2ccc(OC(F)(F)F)cc2)S1 (centres undefined),-,-,-,-,-
O=C(Nc1nnc([C@@H]2C[C@H](O)[C@@H](CO)O2)s1)c1cccc2ccccc12,.,.,-,.,-
COc1ccc(N2CCN(c3csc4ccccc4c3=O)CC2)cc1,.,.,-,.,-
CCn1c(C(=O)NCCCc2ccccc2)cc2sccc21,-,-,-,-,?
O=C1C=C(Nc2ccc(Cl)cc2)CC(c2ccc(Cl)cc2)C1 (centres undefined),-,-,-,?,23.1µM
Cc1cccc2cc(CN(CC3CCCO3)S(=O)(=O)c3ccccc3)c(=O)[nH]c12 (centres undefined),-,-,-,-,?
Cc1cc(C)c2cc3c(N)c(C(=O)N4CCOCC4)sc3nc2c1,-,-,-,-,-
COc1cc(/C=C2/SC(=Nc3ccc(O)cc3)NC2=O)ccc1O,4.61µM,5.17µM,9.2µM,?,?
COC(=O)c1sc(NC(=O)CCCn2nc([N+](=O)[O-])cc2C)c(C(=O)OC)c1C,-,-,-,?,0.92µM
SMILES,SW480 rereplic,MCF10A rerep,KB-3-1 cytotox,ELG1 repair inh,KB-V1 MDR tox
CN(CC(=O)Nc1ccccc1Cl)CC(=O)N(C)c1c(N)n(Cc2ccccc2)c(=O)[nH]c1=O,-,-,-,-,-
CCS(=O)(=O)NCCc1cc2ccc(C)cc2[nH]c1=O,-,-,-,-,20.6µM
COc1ccc(-c2oc(NC(=O)CSc3nncn3C)c(C#N)c2-c2ccc(OC)cc2)cc1,-,13µM,?,18.4µM,-
Cc1[nH]c(C(=O)O)c(C#N)c1C(=O)c1ccccc1,-,-,-,-,?
CCOC(=O)c1[nH]c2ccc(F)cc2c1NC(=O)CN1CCc2cc(OC)c(OC)cc2C1,.,.,.,6.51µM,.
Cc1ccc(-n2c(O)c(C=Nc3ccc4c(c3)OCO4)c3ccccc3c2=O)cc1C,-,-,-,?,-
Cc1cc(C(=O)NC2CCCc3c2cnn3-c2ccc(C(C)(C)C)cc2)n[nH]1 (centres undefined),-,-,?,?,?
COc1cccc(C2CC(=O)Nc3c2ccc(C)c3C)c1OC (centres undefined),.,.,-,.,-
O=C1C2CC=CCC2C(=O)N1c1cccc(OS(=O)(=O)c2ccc3ccccc3c2)c1 (centres undefined),-,?,-,?,21µM
Cc1nn2c(-c3ccco3)ccnc2c1-c1ccc(Cl)cc1,.,.,-,.,?
Cc1c(Cl)cccc1NS(=O)(=O)c1ccccc1,-,-,-,.,18µM
